HP1b binding inh – HTS for Inhibitors of HP1-beta Chromodomain Interactions with Methylated Histone Tails. Chromobox protein homolog 1 (Homo sapiens), P83916. AlphaScreen HP1-beta / biotin-H3K9me3 peptide binding. Potency, µM (series often up to 114 µM), inactives show at the top dose activity change, negative = inhibition, hits mostly inhibitors. 390,000 compounds, 0.56% hits; further: potency means the concentration at half of the fitted maximal effect; nearly all actives have a fitted effect of over 70% in size
Target sequence (P83916 whole entry, looked up): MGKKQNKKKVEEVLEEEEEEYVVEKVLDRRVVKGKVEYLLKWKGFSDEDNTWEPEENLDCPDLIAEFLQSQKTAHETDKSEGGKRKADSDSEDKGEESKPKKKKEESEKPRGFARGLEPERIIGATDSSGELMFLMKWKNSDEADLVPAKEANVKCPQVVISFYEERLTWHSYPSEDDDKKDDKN
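HP1-beta protein (50 nM final) preincubated 30 min at room temperature with biotinylated H3(1-18)K9me3 peptide (50 nM) in PBS pH 7.4, 0.01% Tween-20, then compound added for 30 min. AlphaScreen streptavidin donor/nickel chelate acceptor beads (10 ug/mL final), 30 min dark, luminescence read.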
BAZ2B block – qHTS Assay for Inhibitors of BAZ2B | AlphaScreen BAZ2B-H3K14Ac peptide displacement | Potency, µM (highest dose often 114 µM), for the others: top-dose activity change, negative = inhibition, actives largely listed as inhibitors | 360,000 compounds, 4.4% hits; further: potency means the concentration at half of the fitted maximal effect; on the % scale 0 is the no-effect control and ±100 the full control effect; nearly all actives have a fitted effect of over 60% in size
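BAZ2B (50 nM) with biotin-H3(5-23)K14Ac peptide (50 nM) in PBS pH 7.4, 0.01% Tween-20, preformed 30 min, then compound 30 min at room temperature; top concentration 110uM. AlphaScreen streptavidin donor/nickel chelate acceptor beads (10 ug/mL final), 20 min dark, signal read.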
JMJD2A Tudor – qHTS Assay for Inhibitors of JMJD2A-Tudor Domain; Lysine-specific demethylase 4A (Homo sapiens), O75164; AlphaScreen JMJD2A-Tudor / H3K4me3 peptide binding; Potency, µM (highest dose often 114 µM), for inactives: at the top dose activity change, negative = inhibition, usual class: inhibitors; 390,000 compounds, 4.4% hits; further: potency means the concentration at half of the fitted maximal effect; on the % scale 0 is the no-effect control and ±100 the full control effect; nearly all actives have a fitted effect of over 50% in size
G9a inh – qHTS Assay for Inhibitors of Histone Lysine Methyltransferase G9a; 350,000 compounds, 8.8% hits; G9a H3K9 monomethylation, AlphaScreen, 2 h; Potency, µM (titrated, usually from 102 µM), without a hit: at the highest dose activity, negative = inhibition, hits mostly inhibitors; further: potency means the concentration at half of the fitted maximal effect; on the % scale 0 is the no-effect control and ±100 the full control effect; nearly all actives have a fitted effect of over 75% in size
Target sequence (Q96KQ7 913-1193 limits assumed): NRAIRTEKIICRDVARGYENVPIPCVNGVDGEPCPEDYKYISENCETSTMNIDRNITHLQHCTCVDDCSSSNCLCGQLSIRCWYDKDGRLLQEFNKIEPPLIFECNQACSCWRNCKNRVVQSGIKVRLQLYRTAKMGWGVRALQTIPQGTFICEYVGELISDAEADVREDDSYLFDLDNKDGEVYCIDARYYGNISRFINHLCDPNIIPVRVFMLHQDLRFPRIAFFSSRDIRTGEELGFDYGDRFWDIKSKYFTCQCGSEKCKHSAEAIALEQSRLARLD
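AlphaScreen read-out: biotin-H3K9 peptide (500 nM) methylation by 20 nM enzyme with 20 uM SAM, 2 h at room temperature after 15 min compound preincubation; anti-monomethyl H3K9 antibody plus donor/acceptor beads, 10 min dark.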
Six1-Eya2 blk – qHTS Assay for Inhibitors of the Six1/Eya2 Interaction | 360,000 compounds, 0.56% hits | AlphaScreen GST-Six1/His-Eya2 binding, biochemical; stronger effect = lower value | activity change, % (no concentration beside the values); in the data active means activity change below about -65%; inconclusive means mostly about -30% to -63%; further: on the % scale 0 is the no-effect control and ±100 the full control effect
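Homogeneous AlphaScreen proximity assay pairing GST-Six1 with His-tagged Eya2 (added as 5X mix: 250 nM and 500 nM) in 50 mM Tris pH 8.0, 300 mM NaCl, 1 mM TCEP. Glutathione donor and nickel acceptor beads; 1 h, 37 °C, dark.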
CtBP-E1A blk – qHTS Assay for Inhibitors of the CtBP/E1A Interaction | 340,000 compounds, 0.49% hits | AID 651724, 2012 | AlphaScreen GST-E1A/His-CtBP binding, 1536-well; stronger effect = lower value | CtBP / adenovirus E1A interaction (AlphaScreen) | activity change, % (no concentration beside the values); in the data active means activity change below about -65%; inconclusive means mostly about -30% to -63%; further: on the % scale 0 is the no-effect control and ±100 the full control effect
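Homogeneous bead-based format: GST-tagged E1A captured on glutathione donor beads, His-tagged CtBP on nickel acceptor beads; compounds precede bead addition by 2 h at 37 °C.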
The depositor's hits bear a star; ! = a repeat was not active; [ ] = another dose, or the depositor's remark. An excerpt weighted towards active compounds, which were near 10% of everything screened. Unless noted, the call rests on the fitted dose curve; in most records, active means well fitted inhibition curve with a large enough effect; inconclusive means small, poorly fitted or top-dose-only effect; inactive means no such curve, though single readings can be large or run the other way.

What do the screens show for `CN1c2ccccc2-c2nc3ccccc3n2C1c1ccccn1` (centres undefined)?
HP1b binding inh: 61%; BAZ2B block: inconclusive; JMJD2A Tudor: -24%; G9a inh: 50µM*; Six1-Eya2 blk: -9; CtBP-E1A blk: -7

What do the screens show for `N/C(=N\OC(=O)c1ccc(Br)o1)c1ccccn1`?
HP1b binding inh: 20%; BAZ2B block: -35%; JMJD2A Tudor: -19%; G9a inh: 20µM*; Six1-Eya2 blk: 9; CtBP-E1A blk: -3

Results for Cc1ccc(S(=O)(=O)N/N=C2/CC(c3ccccc3)Oc3ccccc32)cc1[N+](=O)[O-] (centres undefined) ?
HP1b binding inh: -12%; BAZ2B block: inconclusive; JMJD2A Tudor: -30%; G9a inh: 40µM*; Six1-Eya2 blk: -2; CtBP-E1A blk: 0

Results for CC(=O)N1CCCc2cc(S(=O)(=O)N(C)CC(=O)Nc3cccc(Cl)c3C)ccc21 ?
HP1b binding inh: 12%[57 µM]; BAZ2B block: 2%; JMJD2A Tudor: -15%; G9a inh: 8%[59 µM]

Results for O=c1oc2ccccc2cc1-c1csc(NN=C2CCCC2)n1 ?
HP1b binding inh: 46%; BAZ2B block: 2%; JMJD2A Tudor: 1%; G9a inh: 5%[59 µM]; Six1-Eya2 blk: 21; CtBP-E1A blk: 22

Results for COc1ccc(/C=N/Nc2nc(-c3cccc(S(=O)(=O)N4CCCC4)c3)cs2)cc1OC ?
HP1b binding inh: 18%; BAZ2B block: -32%; JMJD2A Tudor: -28%; G9a inh: 13µM*; Six1-Eya2 blk: -25; CtBP-E1A blk: -1

How did Cc1ccc(S(=O)(=O)NN=C2C3CC4CC(C3)CC2C4)cc1 do in these assays?
HP1b binding inh: 36%; BAZ2B block: -6%; JMJD2A Tudor: -13%; G9a inh: inconclusive; Six1-Eya2 blk: 1; CtBP-E1A blk: -2

What do the screens show for `O=S(=O)(Nc1ccc(Cl)cc1NS(=O)(=O)c1ccccc1)c1ccccc1`?
HP1b binding inh: 0%[57 µM]; JMJD2A Tudor: -26%; Six1-Eya2 blk: -9; CtBP-E1A blk: -13

What do the screens show for `COC(=O)CSCc1nc2ccccc2[nH]c1=O`?
HP1b binding inh: 21%; BAZ2B block: -20%; JMJD2A Tudor: -23%; G9a inh: 20µM*; Six1-Eya2 blk: 4; CtBP-E1A blk: -15

Results for Cc1cc(C)c(C)c(S(=O)(=O)N[C@@H](C)C(=O)OCC(N)=O)c1C ?
HP1b binding inh: 11%; BAZ2B block: 3%; JMJD2A Tudor: -13%; G9a inh: 4%; Six1-Eya2 blk: 2; CtBP-E1A blk: -18

How did CCOC(=O)c1cnc(SC2CCc3ccccc3C2=O)nc1N (centres undefined) do in these assays?
HP1b binding inh: -11%; BAZ2B block: -3%; JMJD2A Tudor: -20%[57.1 µM]; G9a inh: 35µM*; Six1-Eya2 blk: 0; CtBP-E1A blk: -8

How did Cc1[nH]n(-c2ccccc2)c(=O)c1C(c1ccccc1C(=O)O)c1c(C)[nH]n(-c2ccccc2)c1=O do in these assays?
HP1b binding inh: 34%; BAZ2B block: -29%; JMJD2A Tudor: -10%; G9a inh: inconclusive; Six1-Eya2 blk: 2; CtBP-E1A blk: 11

How did c1ccc(Nc2c(-c3ccco3)nc3ccccn23)cc1 do in these assays?
HP1b binding inh: -19%; BAZ2B block: 50µM*; JMJD2A Tudor: -34%; G9a inh: inconclusive; Six1-Eya2 blk: -21; CtBP-E1A blk: 1

Results for Cc1ccc(S(=O)(=O)N2C(=O)[C@@H]3Cc4ccccc4CN3C2=O)cc1 ?
HP1b binding inh: -17%; BAZ2B block: -35%; JMJD2A Tudor: 7.9µM*; G9a inh: 40µM*; Six1-Eya2 blk: -4; CtBP-E1A blk: -4

What do the screens show for `COc1cccc(NC(=O)CCc2nc(-c3cc(OC)c(OC)c(OC)c3)no2)c1`?
HP1b binding inh: 2%; BAZ2B block: -6%; JMJD2A Tudor: -25%; G9a inh: -7%[59 µM]

What do the screens show for `O=C1c2ccccc2C(=O)N1CCCc1nc(-c2ccccn2)no1`?
HP1b binding inh: -14%; BAZ2B block: inconclusive; JMJD2A Tudor: 79µM*; G9a inh: 22%[59 µM]; Six1-Eya2 blk: -2; CtBP-E1A blk: 4

Results for CCOC(=O)CN1C(=O)CC(c2ccc([N+](=O)[O-])cc2)C1=O (centres undefined) ?
HP1b binding inh: 28%; BAZ2B block: -2%; JMJD2A Tudor: -3%; G9a inh: 45µM*; Six1-Eya2 blk: 0; CtBP-E1A blk: 2

How did S=C(Nc1cccnc1)NC1CC2CCC1C2 (centres undefined) do in these assays?
HP1b binding inh: 49%; BAZ2B block: 71µM*; JMJD2A Tudor: -6%; Six1-Eya2 blk: 2; CtBP-E1A blk: 2

Results for CC1=C(C(=O)Nc2cccnc2)C(c2ccc(F)cc2)n2nc(SCc3ccccc3F)nc2N1 (centres undefined) ?
HP1b binding inh: 5%; BAZ2B block: -13%; JMJD2A Tudor: -15%; G9a inh: -5%[59 µM]

Results for CCn1c(CN2CCOCC2)nc2cc(NC(=O)c3cccc([N+](=O)[O-])c3)ccc21 ?
HP1b binding inh: 24%; BAZ2B block: -17%; JMJD2A Tudor: -23%; G9a inh: -19%[59 µM]

What do the screens show for `COc1ccc(C2c3sc(=O)[nH]c3SCC2C(N)=O)cc1` (centres undefined)?
HP1b binding inh: 42%; BAZ2B block: -14%; JMJD2A Tudor: -21%[11.4 µM]; G9a inh: -30%; Six1-Eya2 blk: 1; CtBP-E1A blk: -8

Results for O=C(CSc1ccc2ccccc2n1)c1ccc2c(c1)OCO2 ?
HP1b binding inh: 79%; BAZ2B block: 40%; JMJD2A Tudor: -5%; G9a inh: 126%; Six1-Eya2 blk: 20; CtBP-E1A blk: 9

Results for COc1cccc(/C=C2\SC(=S)N(CC3CCCO3)C2=O)c1 (centres undefined) ?
HP1b binding inh: -52%; BAZ2B block: 8.9µM*; JMJD2A Tudor: inconclusive; G9a inh: 28µM*; Six1-Eya2 blk: inconclusive; CtBP-E1A blk: -12

How did Cc1ccc2nc(N(CCN(C)C)C(=O)c3ccc4ccccc4c3)sc2c1 do in these assays?
HP1b binding inh: -3%; BAZ2B block: inconclusive; JMJD2A Tudor: 45µM*; G9a inh: 40µM*; Six1-Eya2 blk: -14; CtBP-E1A blk: -13

Results for COc1ccc(N2CCN(CCCNC(=O)c3cc4sccc4n3C)CC2)cc1 ?
HP1b binding inh: -52%; BAZ2B block: 40µM*; JMJD2A Tudor: 32µM*; G9a inh: 14µM*; Six1-Eya2 blk: inconclusive; CtBP-E1A blk: inconclusive

What do the screens show for `COc1ccc(Br)cc1[C@H]1[C@@H]2C=CCC[C@@]2(C)C(=O)N1Cc1ccccc1`?
HP1b binding inh: 24%; BAZ2B block: -12%; JMJD2A Tudor: -13%; G9a inh: inconclusive; Six1-Eya2 blk: -10; CtBP-E1A blk: -25
